# Results published in PubChem BioAssay (EPA / NIEHS).
# Results filed as inconclusive are left out. The source made the active and inactive calls. The calls were made as follows: active = hit-call score of the fitted dose curve at least 0.9, where 1 is the maximum; inconclusive = response in the unintended direction; inactive = score below 0.9.
# Biological target: rat Monoamine Oxidase, MAO-B, Peripheral (MAOBP), Maob (gene 25750) (UniProt P19643)
# Assay: NVS_ENZ_rMAOBP: NovaScreen (NVS) Enzymatic Assay for rat Monoamine Oxidase, MAO-B, Peripheral (MAOBP) (AID 2283242)
# Procedure: NVS_ENZ_rMAOBP is a biochemical, single-readout assay that uses extracted gene-proteins from Rat brain in a tissue-based cell-free assay. Measurements were taken 1.17 hours after chemical dosing in a 96-well plate.NVS_ENZ_rMAOBP is one of one assay component(s) measured or calculated from the NVS_ENZ_rMAOBP assay. It is designed to make measurements of enzyme activity, a form of enzyme reporter, as detected with scintillation counting signals by Lysate-based radiodetection technology.Data from the assay component NVS_ENZ_rMAOBP was analyzed into 1 assay endpoint. This assay endpoint, NVS_ENZ_rMAOBP, was analyzed in the positive analysis fitting direction relative to DMSO as the negative control and baseline of activity. Using a type of enzyme reporter, loss-of-signal activity can be used to understand changes in the enzymatic activity as they relate to the gene Maob. Furthermore, this assay endpoint can be referred to as a primary readout, because this assay has produced multiple assay endpoints where this one serves a enzymatic activity function. To generalize the intended target to other relatable targets, this assay endpoint is annotated to the oxidoreductase intended target family, where the subfamily is monoamine oxidase.
# Binding assays used specific radioligands (tritiated, iodinated) with non-radioactive competitive displacement ligands in agonist or antagonist protocols (as indicated) and various reference compounds and inhibitors to titrate specific binding to receptors and transporters. Most enzyme assays (CYPs, kinases, phosphatases, proteases, HDACs) used recombinant protein and specific substrates (fluorescence mostly, some colorimetric and radioactive) and inhibitors, followed by a biochemical separation of substrate and product. All assays for the biochemical HTS were initially run in duplicate at a single concentration (10 uM for CYP450 assays and 25 uM for all others). Assay-chemical combinations meeting a pre-defined threshold (e.g., 30% inhibition and other criteria defined below) were then run in singleton concentration-response format with maximum concentration of 20 uM for CYPs and 50 uM for all others. Each assay was run with positive and negative controls, and concurrent controls on every plate. The follow-up (secondary) screen tested active chemical-pairs in concentration series, as well as a few additional assays not tested in the primary screen, some selected negative inactives, and several cases re-run in the concentration series for confirmatory purposes.
# Chain of rat Monoamine Oxidase, MAO-B, Peripheral (MAOBP), Maob (gene 25750) (P19643 whole entry, looked up): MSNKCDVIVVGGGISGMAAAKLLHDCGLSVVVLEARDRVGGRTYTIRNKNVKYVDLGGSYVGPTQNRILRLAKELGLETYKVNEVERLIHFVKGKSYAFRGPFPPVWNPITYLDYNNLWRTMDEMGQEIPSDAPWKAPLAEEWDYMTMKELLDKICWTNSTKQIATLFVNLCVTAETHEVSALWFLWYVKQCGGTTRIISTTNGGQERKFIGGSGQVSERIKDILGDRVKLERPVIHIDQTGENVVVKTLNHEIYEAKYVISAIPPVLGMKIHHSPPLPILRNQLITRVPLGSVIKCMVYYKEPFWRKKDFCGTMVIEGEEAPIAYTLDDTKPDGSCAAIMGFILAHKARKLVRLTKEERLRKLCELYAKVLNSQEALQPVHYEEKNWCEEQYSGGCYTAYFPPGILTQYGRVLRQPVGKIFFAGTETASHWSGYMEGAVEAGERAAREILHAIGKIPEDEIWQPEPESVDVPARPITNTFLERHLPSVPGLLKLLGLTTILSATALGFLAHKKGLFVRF
Structure (SMILES),outcome,AC50
S=C(S)NCCNC(=S)S.[Mn+2].[S-]C([S-])=NCCN=C([S-])[S-].[Zn+2],inactive,–
O=C1c2ccccc2C(=O)N1CCc1noc(-c2ccc(CN3CCCCCC3)s2)n1,–,11.4 µM (active)
O=c1ccc2ccccc2o1,–,13.5 µM (active)
S=C([S-])NCCNC(=S)[S-].[Mn+2],inactive,–
COc1ccc(S(=O)(=O)N2C(=O)[C@@](c3ccccc3OC)(N3C[C@H](O)C[C@H]3C(=O)N(C)C)c3cc(Cl)ccc32)c(OC)c1,inactive,–
O=C(c1ccc(O)cc1O)c1ccc(O)cc1O,inactive,–
CC=Cc1ccc(O)c(OC)c1,inactive,–
CCCC[C@H]1CN(CC2CCOCC2)C(=O)OC12CCN(C1(C)CCN(C(=O)c3c(C)ncnc3C)CC1)CC2,inactive,–
CCCCCCCC/C=C\CCCCCCCC(=O)OC[C@@H](O)[C@H]1OC[C@H](O)[C@H]1O,inactive,–
O=C1NS(=O)(=O)c2ccccc21,inactive,–
NCc1cccc(C2CCN(C(=O)c3ccc(C#Cc4ccccc4F)o3)CC2)c1,–,38 µM (active)
Oc1ccc2ccccc2c1,–,13.3 µM (active)
O=C(NS(=O)(=O)/C=C/c1cccs1)c1ccc(F)cc1Br,inactive,–
CCOC(=O)C(C)Oc1ccc(Oc2nc3ccc(Cl)cc3o2)cc1 (stereo not given),–,29.9 µM (active)
O=c1c(-c2ccc(O)cc2)coc2cc(O)ccc12,inactive,–
CN1CCN(Cc2cc(-c3ccc4[nH]c(=O)oc4c3)co2)[C@@H](c2ccc(F)cc2)C1,–,10.1 µM (active)
NC(=O)c1nc(-c2cccc(-c3cc(F)ccc3OCC(F)(F)C(F)(F)F)c2)n[nH]1,inactive,–
CCOC(=O)CCC(=O)OCC,–,34.7 µM (active)
CC(C)(O)c1ccc(CNC(=O)c2cccnc2Oc2ccc3nonc3c2)cc1,inactive,–
NCCO,inactive,–

Structure (SMILES),outcome,AC50
CCOC(=O)[C@H](C)Oc1ccc(Oc2nc3ccc(Cl)cc3o2)cc1,–,15.9 µM (active)
C=CCCCCCCCCCCCC,inactive,–
CS(=O)(=O)OCCCCOS(C)(=O)=O,inactive,–
CCC(C)N(C)C(=O)c1cc2ccccc2c(-c2ccccc2Cl)n1 (stereo not given),inactive,–
CCCCN1C(=O)[C@@H]([C@H](O)C2CCCCC2)NC(=O)C12CCN(Cc1ccc(Oc3ccc(C(=O)O)cc3)cc1)CC2,inactive,–
CN(C)c1ccc(C(=C2C=CC(=[N+](C)C)C=C2)c2ccc(N(C)C)cc2)cc1,–,25 µM (active)
CN(C)c1ccc(N=NS(=O)(=O)O)cc1,–,23.8 µM (active)
CCc1cc(SCc2sc(-c3ccc(C(F)(F)F)cc3)nc2CN2CCN(c3ccc(OC)cc3)CC2)ccc1OCC(=O)O,inactive,–
CCCCCCC(C=O)=Cc1ccccc1,inactive,–
OCC(CO)(CBr)CBr,inactive,–
Cc1[nH]cnc1C[C@H]1CCc2c(C)c3ccccc3n2C1=O,–,22.2 µM (active)
Cc1ccc([N+](=O)[O-])cc1N,–,26.1 µM (active)
CNS(=O)(=O)c1cc(C(=O)N2CCC(CCN3C4CCC3CC(n3c(C)nc5ccccc53)C4)(c3cccc(F)c3)CC2)c(Cl)cc1F (stereo not given),inactive,–
Fc1ccccc1[C@@H](F)COC1CCC(Nc2ncnc3[nH]ncc23)CC1 (stereo not given in full),–,7.67 µM (active)
O=C(c1ccc(OCCN2CCCCC2)cc1)c1c(-c2ccc(O)cc2)sc2cc(O)ccc12,–,10.8 µM (active)
NC(=Nc1ccccc1)Nc1ccccc1,inactive,–
COc1ccc(OC(F)(F)F)cc1CN[C@H]1CCCN[C@H]1c1ccccc1,–,36.5 µM (active)
Cc1nccn1-c1ccc(Sc2cccc(C3(C(N)=O)CCOCC3)c2)cc1,inactive,–
COc1cccc([C@H](O)C2CCN(CCc3ccc(F)cc3)CC2)c1OC,–,12.5 µM (active)
CN(C)C(=O)NC1(c2ccccc2)CCN(CCC[C@]2(c3ccc(Cl)c(Cl)c3)CCCN(C(=O)c3ccccc3)C2)CC1,inactive,–
